Only a selection was taken, and hits are over-represented in it overall.
VACV mCherry inh: vaccinia inhibition (mCherry reporter) | Vaccinia virus mCherry reporter infection, fluorescence | Potency, µM (top dose mostly 36.5 µM), without a hit: top-dose activity change, negative = inhibition, most hits filed as inhibitors | 0.63% of 310,000 active; calls by dose curve; tested in A549 cells; also: potency is read from the fitted curve at half-maximal effect; % is scaled to controls: 0 for no effect and ±100 for the full control effect; nearly all actives have a fitted effect of over 35% in size
Marburg entry inh: inhibitors of Marburg virus binding or cell entry. Marburg virus pseudotyped entry inhibition, cell reporter. Potency, µM (top dose mostly 37.8 µM), for the others: at the highest dose activity change, negative = inhibition, hits mostly inhibitors. 1.8% of 300,000 active. AID 540276; calls by dose curve; tested in HEK293 cells; also: potency is read from the fitted curve at half-maximal effect; % is scaled to controls: 0 for no effect and ±100 for the full control effect
Vaccinia Venus: vaccinia inhibition (Venus reporter) | 0.46% of 330,000 active | Potency, µM (titrated, usually from 36.5 µM), for the others: at the top dose activity change, negative = inhibition, actives largely listed as inhibitors | Vaccinia virus Venus reporter expression, fluorescence; calls by dose curve; tested in A549 cells; also: potency is read from the fitted curve at half-maximal effect; % is scaled to controls: 0 for no effect and ±100 for the full control effect; nearly all actives have a fitted effect of over 30% in size
Lassa entry inh: inhibitors of Lassa virus binding or cell entry; Potency, µM (top dose mostly 37.9 µM), for the others: top-dose activity change, negative = inhibition, usual class: inhibitors; 1.2% of 300,000 active; Lassa virus pseudotype entry inhibition, cell reporter; AID 540256; calls by dose curve; tested in HEK293 cells; also: potency is read from the fitted curve at half-maximal effect; % is scaled to controls: 0 for no effect and ±100 for the full control effect; nearly all actives have a fitted effect of over 50% in size
CHX counter: counter-screen hit for Shiga toxin inhibitors, cycloheximide | cell reporter, cycloheximide protein synthesis inhibition counterscreen | max response, % | 12% of 300,000 active | AID 2314; in the data active = max response mostly above about 13%, no sharp cut-off; inactive = mostly below about 14%; also: read at 38.3 µM for the half of the compounds with a filed dose; 0% is about no effect
Shiga toxin inh: Shiga toxin inhibition; Vero cells, Shiga toxin protein synthesis inhibition reporter; inhibition, % at 38.7 µM; 9.2% of 290,000 active; AID 2315; in the data active = inhibition mostly above about 28%, no sharp cut-off; inactive = mostly below about 43%; also: 0% is about no effect
Active calls of the source: *; [ ] = another dose, or the depositor's remark.

Screening O=[N+]([O-])c1cc(Cl)ccc1NCCc1ccccn1 returned VACV mCherry inh 7%, Marburg entry inh 27%[46.1 µM], Vaccinia Venus -9%, Lassa entry inh 18%, CHX counter 18* and Shiga toxin inh 57*.
Screening c1cc2cc(-c3c(-c4ccc5c(c4)OCO5)noc3-c3ccsc3)ccc2[nH]1 returned VACV mCherry inh -17%, Vaccinia Venus inconclusive, CHX counter 39* and Shiga toxin inh 50*.
Screening CCOc1ccc(C(=O)COC(=O)CC)cc1 returned Marburg entry inh 0%[46.1 µM], Vaccinia Venus -12%, Lassa entry inh -16%, CHX counter 23* and Shiga toxin inh 42*.
`O=C(/C=C/c1ccco1)NCC(=O)N/N=C/c1ccc([N+](=O)[O-])cc1` gave CHX counter -2 and Shiga toxin inh 2.
For COc1ccc(Nc2cc(Cl)nc(N)n2)cc1 the results were VACV mCherry inh inactive, Marburg entry inh -29%[46.1 µM], Vaccinia Venus -5%, Lassa entry inh 13%[46.1 µM], CHX counter 29* and Shiga toxin inh 36.
For COC(=O)/C(=C\C(=O)c1ccc([N+](=O)[O-])cc1)Nc1ccc(OC)cc1 the results were VACV mCherry inh -1%, Marburg entry inh 7%[46.1 µM], Vaccinia Venus 1%, Lassa entry inh 5%, CHX counter 2 and Shiga toxin inh -9.
Screening CN(C)c1cccc(C(=O)NCC2CCCO2)c1 (centres undefined) returned Marburg entry inh 7%, Vaccinia Venus -10%, Lassa entry inh 29%, CHX counter 14 and Shiga toxin inh 42*.
CCOC(=O)c1ccc(COc2ccc(C(C)C)cc2)o1 was read as VACV mCherry inh inactive, Marburg entry inh inconclusive, Vaccinia Venus 2%, Lassa entry inh inconclusive, CHX counter 73* and Shiga toxin inh 102*.
For COc1cccc(N2CC(NC(=O)c3ccc(S(=O)(=O)N4CCOCC4)cc3)CC2=O)c1 (centres undefined) the results were VACV mCherry inh -7%[7.34 µM], Vaccinia Venus -9%[7.34 µM] and Lassa entry inh 12%[46.1 µM].
For CCCC(=O)Nc1ccc(C(=O)N/N=C/c2cccnc2)cc1 the results were VACV mCherry inh -4%, Marburg entry inh inconclusive, Vaccinia Venus 2%, Lassa entry inh -62%[14.3 µM], CHX counter 2 and Shiga toxin inh 16.
Screening [O-]/[N+](=C\c1ccc(F)cc1)c1ccccc1 returned VACV mCherry inh -4%, Marburg entry inh inconclusive, Vaccinia Venus 9%, Lassa entry inh 5%, CHX counter 18* and Shiga toxin inh 6.
CCN1CCN(Cc2ccc(OCc3ccccc3)cc2)CC1 was read as Marburg entry inh inconclusive, Lassa entry inh inconclusive, CHX counter 50* and Shiga toxin inh active.
`Cc1nc(-c2ccc(Cl)cc2)sc1CCNC(=O)C(=O)Nc1ccc(F)cc1F` gave VACV mCherry inh -1%, Vaccinia Venus -3% and Lassa entry inh 7%[46.1 µM].
For COc1ccc(C)cc1NC(=O)c1cc2ccccn2n1 the results were VACV mCherry inh -13%, Vaccinia Venus 0% and Lassa entry inh 20%[46.1 µM].
`CNC(=O)Cn1ncc2c(C)n(Cc3ccc(C)cc3)c(C)c2c1=O` gave VACV mCherry inh -13%, Marburg entry inh 6%, Vaccinia Venus -3%, Lassa entry inh 1%, CHX counter -2 and Shiga toxin inh -8.
For CCN(CC)CCN(C(=O)c1ccc2ccccc2c1)c1nc2ccc(F)cc2s1 the results were VACV mCherry inh inactive, Marburg entry inh inconclusive, Vaccinia Venus -15%, Lassa entry inh 9%[46.1 µM], CHX counter 9 and Shiga toxin inh 51*.
Screening Cc1csc(NC(=O)c2ccc(Br)s2)n1 returned VACV mCherry inh inactive, Marburg entry inh inconclusive, Vaccinia Venus -6%, Lassa entry inh inconclusive, CHX counter 43* and Shiga toxin inh 137*.
COc1ccc(C(=O)/C=C\c2ccc(NC(=O)c3cccs3)cc2)cc1 was read as Marburg entry inh -25%, Lassa entry inh inconclusive, CHX counter -4 and Shiga toxin inh -2.
Screening CCOC(=O)c1ccc(NC(=O)CC2Sc3ccc(C(F)(F)F)cc3NC2=O)cc1 (centres undefined) returned VACV mCherry inh inconclusive, Marburg entry inh -15%[46.1 µM], Vaccinia Venus inconclusive and Lassa entry inh -6%[46.1 µM].
For CCc1ccc(NC(=O)C2CCN(C(=O)[C@@H]3Cc4ccccc4CN3)CC2)cc1 the results were VACV mCherry inh -1%, Marburg entry inh inconclusive, Vaccinia Venus -27%, Lassa entry inh inconclusive, CHX counter 34* and Shiga toxin inh 60*.
`CC(=O)C1=NOC(CNc2ncc(C(F)(F)F)cc2Cl)C1` (centres undefined) gave VACV mCherry inh inactive, Marburg entry inh 7%[46.1 µM], Vaccinia Venus -1%, Lassa entry inh -2%[46.1 µM], CHX counter 17* and Shiga toxin inh 81.
`COc1ccc(CN(C(=O)c2snc(C(N)=O)c2N)C(C(=O)NC2CCCC2)c2ccc(OC)cc2)cc1` (centres undefined) gave VACV mCherry inh -1%, Marburg entry inh -19%[46.1 µM], Vaccinia Venus -9%, Lassa entry inh inconclusive, CHX counter -6 and Shiga toxin inh -5.
COCCC1CCCCN1C(=O)c1cc(COc2cccc(C(C)=O)c2)on1 (centres undefined) was read as VACV mCherry inh -2%, Marburg entry inh -28%[46.1 µM], Vaccinia Venus -8%, Lassa entry inh 4%[46.1 µM], CHX counter 34* and Shiga toxin inh 76*.
`Cc1cccc(/C(N)=N/OC(=O)Cc2cccs2)c1` gave Marburg entry inh 2%, Lassa entry inh 11%, CHX counter 68* and Shiga toxin inh 96*.
`O=C(CN1CCCCCC1)Nc1ccccc1OC(F)F` gave VACV mCherry inh 2%, Marburg entry inh inconclusive, Vaccinia Venus -18%, Lassa entry inh inconclusive, CHX counter -3 and Shiga toxin inh 7.
`O=C1NC(c2ccccc2)(C(F)(F)F)C(=O)N1Cc1cccnc1` (centres undefined) gave Marburg entry inh inconclusive, Vaccinia Venus -9%, Lassa entry inh 7%, CHX counter 47* and Shiga toxin inh 96*.
Screening Cc1cccc(C)c1NC(=O)c1ccc(-c2cc(F)ccc2F)o1 returned VACV mCherry inh 6% and Vaccinia Venus 9%.
CCCCn1nc2cc(C(=O)NCC34CC5CC(CC(C5)C3)C4)ccc2c1OC was read as VACV mCherry inh 6.3µM*, Vaccinia Venus inconclusive, CHX counter 16 and Shiga toxin inh -24.
O=C(COC(=O)c1ccccc1)NCC1CCCO1 (centres undefined) was read as VACV mCherry inh -15%[1.46 µM], Marburg entry inh 9%, Vaccinia Venus -23%, Lassa entry inh 8%, CHX counter 24* and Shiga toxin inh 46*.
Screening Cc1ccc(C(=O)Cn2cnc3ccccc3c2=O)cc1C returned VACV mCherry inh -26%[1.46 µM], Marburg entry inh 24%, Vaccinia Venus -17%, Lassa entry inh inconclusive, CHX counter 64* and Shiga toxin inh 104*.
CCCC(=O)N1CCC1(C)C(=O)NS(=O)(=O)c1cc(C)ccc1F (centres undefined) was read as VACV mCherry inh 31% and Vaccinia Venus 3%.
Screening O=C(O)c1ccccc1Nc1ccccc1 returned VACV mCherry inh -7%, Marburg entry inh inconclusive, Vaccinia Venus -5% and Lassa entry inh 8%.
Cc1ccc(NC(=O)n2ncc3c(C)cccc32)cc1F was read as VACV mCherry inh inactive, Vaccinia Venus -6%, CHX counter 72* and Shiga toxin inh 106*.
`Oc1ccc(Br)cc1C=Nc1cccn2cc(-c3ccccc3)nc12` gave VACV mCherry inh -13%, Marburg entry inh inconclusive, Vaccinia Venus -8%, Lassa entry inh -25%[46.1 µM], CHX counter 35* and Shiga toxin inh 81*.

From PubChem BioAssay
